Vif inh: inhibitors of HIV Vif; HEK293T cells, Vif self-association by quenched fluorescence, imaging, 24 h; inhibition, % at 7.49 µM; 0.35% of 340,000 active; in the data active = inhibition above about 50%, passing the limit was not always enough; inconclusive = no clear call, values can overlap the other calls; inactive = below about 31%
GRIN3A LBD mod: NR3A (human) ligand-binding domain modulation; Tm shift relative to glycine control, % at 25 µM; 2.5% of 340,000 active; NR3A LBD differential scanning fluorimetry, Tm shift; 0% = protein alone, 100% = glycine-bound protein;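 active = melting temperature shift of at least 10% of the positive control shift, at one fixed dose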
NadD block: inhibitors of Staphylococcus aureus NadD | purified NadD enzyme, colorimetric absorbance read-out | inhibition, % at 20 µM | 0.78% of 360,000 active; in the data active = inhibition above about 26%
SMARCA2 act: activators of SMARCA2 function. MG213 cells, MMTV-luciferase reporter, dexamethasone, overnight. activation, % at 9.1 µM. 1% of 370,000 active; in the data active = activation above about 7.8%;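 also: 0% = vehicle wells and 100% = reference activator wells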
SKN-1 inh: C. elegans SKN-1 inhibition. C. elegans VP596 Pgst-4::GFP/RFP ratio, acrylamide-induced, 24 h. inhibition, % at 21.8 µM. 0.49% of 360,000 active. AID 624304;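 active = interference check ratio from 0.5 to 1.5 plus GFP to RFP signal ratio inhibition reaching or exceeding a fixed threshold, cut at about 30% in these data, passing the limit was not always enough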
esBAF inh: SWI/SNF esBAF complex inhibition | mouse ES cells, Bmi1-luciferase knock-in reporter, 24 h; 100% = twice the neutral-well signal | reporter increase, % at 12.5 µM | 2% of 350,000 active; in the data active = activation above about 40%; inconclusive = no clear call, values can overlap the other calls;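 also: 0% = median of the plate's neutral control wells and 100% = double that signal; a rise in the Bmi1 reporter signal indicates esBAF inhibition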
Ring1 derepress: esBAF inhibition confirmed by Ring1 de-repression; shares compounds with esBAF inh; mouse ESC E14, Ring1 mRNA RT-qPCR fold change; fold change at 33 µM; 550 tested, under 10 active; AID 743176;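 active = Ring1 gene expression raised more than 2-fold over untreated cells in both replicates at either tested dose; inconclusive = only one replicate above 2-fold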;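 also: Ring1 transcript normalised to actin housekeeping signal by TaqMan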
esBAF Fgf4 qPCR: confirmation of esBAF inhibitors: Fgf4 repression in mouse ESCs; shares compounds with esBAF inh; mouse ESC E14, Fgf4 mRNA qPCR fold change; hits give low values; Fgf4 expression fold change at 33 µM; 4% of 550 active;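 active = Fgf4 expression under 0.8 fold of control in both repeat measurements at one or both tested doses; inconclusive = under 0.8 fold in just a single repeat measurement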;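 also: Fgf4 transcript normalised to actin in duplex TaqMan qPCR; cells exposed to compound for 24 h before lysis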
Bmi1 derepress: esBAF inhibition confirmed by Bmi1 de-repression. shares compounds with esBAF inh. fold change at 33 µM. mouse ESE14 ES cells, Bmi1 mRNA qPCR fold; hits give high values. 550 tested, under 10 active;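 active = Bmi1 expression fold change above 6 at either tested concentration, seen in replicate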;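 also: higher fold means more Bmi1 de-repression and stronger esBAF inhibition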
A549 cytotox: cytotoxicity in A549 cells. shares compounds with esBAF inh. plate reader. cell viability change % (negative = cytotoxic), % at 25 µM, hits read low. 550 tested, under 10 active; call rule not given here
HepG2 cytotox SP: HepG2 cell cytotoxicity at single point; shares compounds with esBAF inh; 4% of 550 active; activity change, negative = inhibition, % at 25 µM; plate reader; hits give low values; in the data active = activity change below about -50%
HEK293 tox SP: kills or reduces viability of HEK293 cells | HEK293 cytotoxicity, plate reader | 3% of 550 active | activity change, negative = inhibition, % at 25 µM, hits read low | shares compounds with esBAF inh; in the data active = activity change below about -38%, passing the limit was not always enough
An asterisk follows results filed as active. A selection: hits, their analogues and other compounds. The true share with any hit is near 5.2%.

Screening CC1CCc2sc(C(=O)NC3CCCCC3)cc2C1 (stereo unspecified) returned Vif inh -0.2, GRIN3A LBD mod -1.2, NadD block 3.5, SMARCA2 act 1.3, SKN-1 inh 7.4, esBAF inh 75.4*, Ring1 derepress 1.25, esBAF Fgf4 qPCR 0.933, Bmi1 derepress 1.39, A549 cytotox -5.8, HepG2 cytotox SP -17.0 and HEK293 tox SP -8.8.
O=C(C=Cc1ccccn1)c1ccccc1 was read as Vif inh 70.0*, GRIN3A LBD mod -0.5, NadD block -1.5, SMARCA2 act 1.1, SKN-1 inh -2.2 and esBAF inh 5.0.
O=C(Cc1ccccn1)c1ccc(Cl)cc1 was read as Vif inh -0.9, GRIN3A LBD mod 1.0, NadD block -1.0, SMARCA2 act 0.4, SKN-1 inh 24.3, esBAF inh 100.0*, Ring1 derepress 1.16, esBAF Fgf4 qPCR 0.868, Bmi1 derepress 1.63, A549 cytotox -5.6, HepG2 cytotox SP 2.0 and HEK293 tox SP -7.4.
Screening Cc1ccnc(NC(=O)c2ccc3c(c2)C(=O)N(CC(C)C)C3=O)c1 returned Vif inh 15.8, GRIN3A LBD mod 2.2, NadD block -0.2, SMARCA2 act 3.9, SKN-1 inh 14.3, esBAF inh 74.3*, Ring1 derepress 1.22, esBAF Fgf4 qPCR 0.84, Bmi1 derepress 1.48, A549 cytotox -12.7, HepG2 cytotox SP 1.2 and HEK293 tox SP -13.2.
Screening CCc1nnc(NC(=O)c2cc(-c3ccccc3)nn2-c2ccccc2)s1 returned Vif inh -5.2, GRIN3A LBD mod 0.5, NadD block 0.9, SMARCA2 act -3.6 and SKN-1 inh 12.9.
c1ccc(-c2nc3c(ccc4ccccc43)[nH]2)nc1 was read as Vif inh -14.6, GRIN3A LBD mod -28.9, NadD block -5.0, SMARCA2 act 7.2, SKN-1 inh 11.5, esBAF inh 99.6*, Ring1 derepress 0.947, esBAF Fgf4 qPCR 1.11, Bmi1 derepress 3.08, A549 cytotox -6.1, HepG2 cytotox SP -13.0 and HEK293 tox SP -7.8.
Cc1cc(C(=O)OCC(N)=O)c(C)n1-c1ccccc1 was read as Vif inh -2.8, GRIN3A LBD mod -1.2, NadD block -4.5, SMARCA2 act 2.6 and SKN-1 inh 6.7.
Screening C[C@H]1CN([C@@H](C)CO)C(=O)CCCn2cc(nn2)CO[C@H]1CN(C)C(=O)Nc1ccc(N2CCN(C)CC2)cc1 returned esBAF inh -4.0.
Screening O=C(C[C@H]1C=C[C@@H](NS(=O)(=O)c2ccc(F)cc2)[C@H](CO)O1)NC1CCCCC1 returned esBAF inh 3.0.
For C[C@@H]1CN([C@H](C)CO)C(=O)c2cccc(NC(=O)Nc3ccc(F)cc3)c2O[C@H]1CN(C)C(=O)Nc1ccc(C(F)(F)F)cc1 the results were Vif inh -18.8, GRIN3A LBD mod 14.7*, NadD block -10.7, SMARCA2 act -1.1, SKN-1 inh -0.3 and esBAF inh 10.5.
For COc1ccc(Cc2nc3ccc(C(=O)NCCCSC)cc3o2)cc1OC the results were Vif inh -0.8, GRIN3A LBD mod -0.6, NadD block -2.2, SMARCA2 act 0.7, SKN-1 inh 14.8, esBAF inh 77.1*, Ring1 derepress 0.943, esBAF Fgf4 qPCR 0.974, Bmi1 derepress 1.29, A549 cytotox -9.0, HepG2 cytotox SP -45.9 and HEK293 tox SP -5.2.
`COc1ccc(CNC(=O)C[C@@H]2C=C[C@H](NC(=O)c3ccc4c(c3)OCO4)[C@@H](CO)O2)cc1` gave esBAF inh 0.1.
Screening Cc1cccc(C=CC(=O)c2ccccc2)c1 returned Vif inh 8.7, GRIN3A LBD mod 0.4, NadD block -5.3, SMARCA2 act 2.7, SKN-1 inh -4.3 and esBAF inh 71.0*.
`CN(C)CCCNc1nc(-c2ccc(Cl)cc2)nc2ccccc12` gave Vif inh -5.0, GRIN3A LBD mod -1.4, NadD block -5.8, SMARCA2 act 1.1, SKN-1 inh 19.0 and esBAF inh 3.0.
For CC(C)C(=O)Nc1ccc(C(=O)N/N=C/C2CC3C=CC2C3)cc1 (stereo unspecified) the results were Vif inh 57.9*, GRIN3A LBD mod -20.8, NadD block -1.0, SMARCA2 act -2.7 and SKN-1 inh 7.8.
For CN(C)C(=O)C[C@@H]1CC[C@H](NC(=O)c2ccc(F)cc2)[C@H](CO)O1 the results were esBAF inh 3.0.
O=C(Nc1ccc2c(c1)C(=O)c1ccccc1-2)c1ccccc1 was read as Vif inh 16.0, GRIN3A LBD mod 17.7*, NadD block 2.3, SMARCA2 act 2.2, SKN-1 inh -2.7, esBAF inh 94.5*, Ring1 derepress 1.1, esBAF Fgf4 qPCR 0.842, Bmi1 derepress 1.44, A549 cytotox -5.3, HepG2 cytotox SP -23.2 and HEK293 tox SP -10.6.
CN(CC(=O)Nc1ccccc1Br)C(=O)c1cc2c(s1)CCCCC2 was read as Vif inh -10.7, GRIN3A LBD mod -1.0, NadD block -3.6, SMARCA2 act 2.3, SKN-1 inh 7.2, esBAF inh 67.1*, Ring1 derepress 0.898, esBAF Fgf4 qPCR 0.818, Bmi1 derepress 1.66, A549 cytotox -2.3, HepG2 cytotox SP -29.0 and HEK293 tox SP -21.0.

Screening data as filed in PubChem.
